# Measured values as given in ChEMBL document CHEMBL4513216, “Probing the Open Global Health Chemical Diversity Library for Multistage-Active Starting Points for Next-Generation Antimalarials” (ACS Infect Dis, 2020).
# Screen size: about 69,000 compounds; about 8,600 (12%) showed an effect of 50% or more. The sample as a whole holds a higher share of strong results than the screen did.
# Tested on: Plasmodium berghei
# Assay: Screen against P. berghei liver stage (PbLuc), transformed with Luciferase, at 10uM
# Assay type: functional, HepG2
# Details: tested at 10 uM
row,Compound,INHIBITION
1,CSc1ccc(CN2CCn3nc(CNC(C)=O)cc3C2)cc1,-89.3%
2,COc1cccc(N2CCN(C(=O)CN(C)c3cnccn3)CC2)c1,35.4%
3,Cc1nc(CN2CCCC2c2nc(C(C)C)no2)cs1 (stereo not drawn),36.8%
4,O=C(Cn1cc(-n2cccc2)cn1)NCC(F)(F)F,6.83%
5,O=C(Cc1n[nH]c(-c2cncc(Br)c2)n1)NCc1ccncc1,29.4%
6,CN(C)c1nc2sc(C(=O)N3CCN(C(=O)OC(C)(C)C)CC3)cc2s1,-9.39%
7,c1ccc(CCN2C[C@@H]3OCCN(c4ncccn4)[C@@H]3C2)cc1,76.5%
8,CO[C@H]1CN(Cc2ccccc2F)[C@@H]2CCCO[C@H]12,68.8%
9,c1coc(CN2CCc3nnc(COc4cncnc4)n3CC2)c1,10.6%
10,O=C(CC1[C@H]2CN(Cc3ccsc3)C[C@@H]12)N1CCCC1 (stereo partly drawn),7.5%
11,c1nc(NCc2cc3n(n2)CCN(C2CCCCC2)C3)c2nc[nH]c2n1,78.5%
12,CCc1oc(C(=O)N2CC[C@@H]3CC[C@H](C2)N3)cc1CN(CC)CC,29.4%
13,CN(C)CCCNC(=O)c1cc(-c2ccc3c(c2)CCO3)n[nH]1,54.5%
14,COC(=O)N1CCC(c2nnc(Cn3ccnc3)n2C)CC1,1.48%
15,CCOC1COC2(CCN(Cc3cccnc3OC)CC2)C1 (stereo not drawn),18.6%
16,CC1=NN(c2ccc(C(=O)OCCNC(=O)c3ccncc3)cc2)CC1,-17.8%
17,Cc1c(Cl)cc(C(=O)NCCc2ncnn2C)cc1Cl,42%
18,O=C(NC1CC1)c1ccnc(-c2cc(NCCO)nc3[nH]ccc23)c1,-20.1%
19,Fc1ccc(-c2noc(CN3CCC(c4cc[nH]n4)CC3)n2)cc1,34.6%
20,Cn1cnnc1SC1CCc2ccccc2NC1=O (stereo not drawn),34.3%
21,CCC[C@H]1CN(Cc2ccc(N(C)C)nc2)C[C@@H]1NC(=O)CSC,33.1%
22,Cc1cc(C)nc(C2CCCN2C(=O)c2coc(C)n2)n1 (stereo not drawn),20.2%
23,Cc1ccn(-c2ccccc2NCc2ncc[nH]2)n1,7.9%
24,Cc1cccc(CN2CC3(CCN(Cc4ccco4)CC3)OCC2=O)n1,-16.2%
25,CC(C)N(C)Cc1noc2c1CN(C(=O)c1ccsc1)CC2,-18.5%
26,Cc1ccc(OC2CCN(CCn3cncn3)CC2)cc1,86.8%
27,Cc1cc(NC(=O)NCC(c2ccc(C)o2)N2CCOCC2)n(C)n1 (stereo not drawn),45.7%

row,Compound,INHIBITION
1,Cc1cc(C2CCC2)nc(N2CCN(Cc3nccn3C)CC2)n1,84.1%
2,COCCN1C[C@@H](C)[C@@]2(COCCN(C(=O)c3cccc(C)n3)C2)C1,-10.5%
3,Cc1ccc(C)c(NC(=O)Cn2cc(I)cn2)c1,49.1%
4,O=C(N[C@@H]1CN(Cc2cccc(F)c2)C[C@H]1O)c1cscn1,47.1%
5,O=C(O)[C@]12CCCN(Cc3ccco3)C[C@H]1CN(c1ncccn1)C2,42.6%
6,O=C(Nc1ccccc1C(=O)NCCCN1CCOCC1)c1ccco1,51%
7,Cc1nc(CN2CCCC(N(C)Cc3cnn(C)c3)C2)no1 (stereo not drawn),5.48%
8,NC(=O)[C@@H]1CN2CCN(C(=O)C3CC3)C[C@@H]2[C@H]1c1ccccc1,16.9%
9,CC(C)c1noc(CS(=O)(=O)CC(=O)NCc2ccccc2)n1,10.6%
10,Cc1cc(NC(=O)C(C)NCCn2cccn2)no1 (stereo not drawn),58.9%
11,CC(C)N1CCC(CC(=O)N2CCN(Cc3nccn3C)CC2)CC1,58.5%
12,COc1ccc2c(OCC(=O)NCC(F)(F)F)ccnc2c1,-121%
13,O=C(NCCc1ccncc1)c1cccc(S(=O)(=O)NC2CC2)c1,-78.5%
14,CNC(=O)c1[nH]nc2ccc(I)cc12,77.7%
15,COc1ccc(F)cc1C(=O)N(C)[C@@H]1CC[C@@H](O)[C@@H]1O,-42%
16,CCc1ccc2nc(C)cc(C(=O)N3C[C@H]4CCC[C@@]4(CO)C3)c2c1,25.5%
17,COCCNC(=O)[C@H]1C[C@@H]2CCN(c3ccncn3)C[C@H]2O1,7.53%
18,Cc1cccc(CN2C(=O)CCC23CCN(C(=O)NC(C)C)CC3)n1,-40.5%
19,Cn1cc2c(n1)C(CNC1CCOCC1)OCC2 (stereo not drawn),4.02%
20,O[C@H]1CN(Cc2ccnc(N3CCCC3)n2)CC[C@@]12CCCO2,-14.2%
21,Cc1cc(N2CCC(C(=O)N(C)C)CC2)nc(-c2ccncc2)n1,-148%
22,Cc1nnc(NC(=O)NC2CCOc3ccccc32)s1 (stereo not drawn),13.5%
23,Cn1nc(C(=O)NC2CC2)cc1NC(=O)C1CC1,75.3%
24,COCCOc1cccc(CNC(=O)CN2CCN(C)CC2C)c1 (stereo not drawn),17.883%
25,CC(C)Nc1ncnc2c1CCN(C(=O)c1ccncc1F)CC2,53.5%
26,OC1CCN(C2CCN(Cc3cnc(-c4cccs4)nc3)CC2)CC1,25.1%
